Molecules are shown by their SMILES. In all, about 48,000 compounds went through this assay and about 13,000 (27%) showed an effect of 50% or more. This is one part of the list.

From ChEMBL document CHEMBL3988442, “University of Dundee, Small-Polar-MMV Screening Library” (2021) come the findings set out here.

The assay has as its system Wolbachia pipientis. Nature of the assay: Anti-Wolbachia Cell-Based Screen. Type of assay: functional. Set-up: scale not given: in the data most compounds retested in dose-response had high values. As to conditions: 5 µM.
Consider `O=C(NCCNc1ncccn1)C1CCN(C(=O)N2CCCC2)CC1`, for which the “Percent Effect” value is listed as 88.68%. Next, `O=C(CCc1cccc(F)c1F)N1CCCC(n2cncn2)C1` (stereo unspecified): 102.1%; `O=C(O)COc1ccc(Cl)cc1CN1CCC2(CCNCC2)CC1`: -7.41%; `Cc1ccoc1C(=O)N1CCOCC2(CCN(c3ncccn3)C2)C1.O=C(O)C(F)(F)F` (stereo unspecified): 0.2458%.

On to `c1cnnc(N2CCCC(NCc3cccc4c3OCO4)C2)c1` (stereo unspecified), for which the “Percent Effect” value was 3.932%.

For `O[C@H]1Cc2ccccc2[C@H]1n1ccnc1-c1cc2n(n1)CCNC2`, the “Percent Effect” value is -8.508%. Next, `O=C(c1ccco1)N1CC[C@@H]2O[C@@H](COCC3CCOCC3)CC[C@@H]21`: -0.1018%; `CC1CCN(C(=O)c2cn(-c3cc(N4CCOCC4)ncn3)cn2)CC1`: 4.259%; `Cc1ccc2c(c1)c(CNC(=O)C1CC(=O)N(CCN(C)C)C1)nn2C` (stereo unspecified): 14.04%. Next, `CC(=O)c1cccc(S(=O)(=O)N2CCC(c3noc(C)n3)CC2)c1`: -3.648%; `Cc1ccc(C(C(=O)NCCc2nc(C)cc(C)n2)N(C)C)cc1` (stereo unspecified): 11.55%. Next, `CC(C)c1noc(C(C)N2CCN(Cc3cccc(C#N)c3)CC2)n1` (stereo unspecified): 10.45%; `Cc1cc(NC(=O)CN2CCCC2c2noc(C3CC3)n2)no1` (stereo unspecified): 3.572%.

Regarding `CC1=NOC(C(=O)N2CCC(O)(c3ccc4nc(C)ccc4c3)CC2)C1` (stereo unspecified), the “Percent Effect” value is on record as -15.54%.

Regarding `C=C(C)CN1CCC(c2n[nH]c(C3CC3)n2)CC1`, the “Percent Effect” value was determined as -34.27%.

Regarding `O=C(O)C(F)(F)F.O=C(O)C(F)(F)F.O=C1CC[C@]2(CC[C@@H](NC3CCOC3)CC2)N1Cc1ccncc1` (stereo partly specified), the “Percent Effect” value is -47.26%. Next, `Cc1cc(CN2CCC(CNC(=O)c3ccc(O)c(Cl)c3)C2)[nH]n1` (stereo unspecified): 12.57%; `Cc1nnc([C@@H]2C[C@H]3CN(C(=O)c4sccc4C)C[C@H]3O2)[nH]1`: -0.8336%; `CCCS(=O)(=O)N1C[C@@H]2COC[C@@H](Cc3nc(C)no3)[C@@H]2C1`: 1.373%.

In the case of `COc1ccnc(N2CCN(C(=O)c3csc(C4CC4)n3)CC2)n1`, the “Percent Effect” value is given as 22.41%. Next, `COc1ccc(-n2cccn2)c(CN2CCOCC(CN(C)C)C2)c1` (stereo unspecified): -24.66%; `COc1c(NC(=O)N(C)CCOc2ccc(F)cc2)c(C)nn1C`: -9.317%; `Cc1ccc(C)c(NS(=O)(=O)c2cc3c(c(C(=O)O)c2)OCCO3)c1`: 110.3%.

With `CCOC(=O)CN(CC(F)(F)F)C(=O)c1nc(C)n2ccccc12`, the “Percent Effect” value is on record as -24.45%. In the case of `COc1ccccc1Oc1ncccc1CNC(=O)C(C)N1CCCC1` (stereo unspecified), the “Percent Effect” value worked out at -2.64%. With `CCC(O)CN1CCN(C(=O)c2ccc(Cn3cccc3)cc2)CC1` (stereo unspecified), the “Percent Effect” value worked out at 90.26%. Next, `Cc1ccc(C(=O)N(Cc2ccc(F)cc2F)C2CC2)c(=O)[nH]1`: -11.26%; `O=C(c1cc(COc2ccc3c(c2)OCO3)[nH]n1)N1CCOCC1`: 16.23%; `CNC(=O)Cc1noc(-c2cc3c(s2)CCCC3)n1`: 9.229%.

Take `CC(=O)c1cccc(NC(=O)N2CCCCC2CN2CCCC2=O)c1` (stereo unspecified): the “Percent Effect” value turned out to be -4.61%. Next, `COc1ccc(CNC(=O)NCc2nc(C)c(C)s2)cn1`: -2.055%; `CC(=O)Nn1c(C)cc(CN2CCCN(Cc3ccncc3)CC2)c1C`: 19.43%.

With `CCc1noc(CNc2ccc(CC(=O)N3CCSCC3)cc2)n1`, the “Percent Effect” value was 21.21%.

For `CCc1nc(CN2CCCC(N(C)Cc3cnn(C)c3)C2)no1` (stereo unspecified), the “Percent Effect” value is 10.72%. Take `COc1ccc(CN2CC3(CCNCC3)CCC2=O)c(F)c1F`: the “Percent Effect” value came to -14.66%. With `O=C(O)C1(Oc2ccccc2F)CCN(C/C=C/c2ccco2)CC1`, the “Percent Effect” value is listed as 10.04%.

As to `Cc1cnc(-c2nc(C3CCN(Cc4ccccc4C)CC3)no2)cn1`, the “Percent Effect” value is recorded as 126.9%. With `Cc1cc(-c2cnc(NCc3ccc4c(c3)OCO4)nc2C(C)C)on1`, the “Percent Effect” value stood at 111.2%. Turning to `c1ccc(-c2nccc(CNC3CCc4ncnn4C3)n2)cc1` (stereo unspecified), the “Percent Effect” value is given as 120.1%. Next, `Cc1nccn1CCCn1cncc1-c1ccc2c(c1)CC(C)N2C.Cl` (stereo unspecified): 92.09%; `O=C(CCCc1ccccn1)N1CCOc2ccc(F)cc21`: -6.681%.

On to `O=C(O)[C@H]1OCC(=O)N(Cc2cccc(Cl)c2)[C@@H]1c1ccccc1`, for which the “Percent Effect” value is reported as 97.67%. Next, `CC(Cn1cccn1)NC(=O)CCc1ccc(S(N)(=O)=O)cc1` (stereo unspecified): 6.181%; `COCCNc1ncc(-c2onc(C)c2C)c(-c2ccco2)n1`: 94.53%; `N#CCCN(c1ccccc1)S(=O)(=O)CC1CCCCO1` (stereo unspecified): -2.973%. In the case of `Cc1cnc(N2CCC3(CC2)CC(NC(=O)C(C)C)CO3)nc1` (stereo unspecified), the “Percent Effect” value is reported as -15.93%. Next, `Cc1cc(N(C)C)nc(C2COCCN2Cc2cc(C)on2)n1` (stereo unspecified): 106.1%; `Cc1ccc(C(N)=O)cc1NCCOc1cccc(C#N)c1`: -8.652%. Regarding `Cc1ccc(CNC(=O)c2ccc(S(=O)(=O)N3C[C@@H]4C[C@H]3CN4)cc2)o1`, the “Percent Effect” value is on record as 13.35%. Regarding `COCC(C)(CCO)NC(=O)Nc1cccc(F)c1C` (stereo unspecified), the “Percent Effect” value is on record as -3.176%. Next, `O=C(c1ccc(-n2cnnn2)cc1)N1CCCC(n2ccnc2)C1` (stereo unspecified): 90.08%. Next, `Cc1ccc(N2CCC(C(O)Cc3ccccc3)CC2)nn1` (stereo unspecified): -17.42%; `COC1CN(C(=O)NC2CCCC2)CCC(=O)N(C)c2ccccc21` (stereo unspecified): 116.2%; `CCn1ccnc1-c1nccn1-c1ccccc1CN1CCOCC1`: -5.226%. As to `Cc1cnc(C(=O)NCc2ccnc(N(C)C)c2)cn1`, the “Percent Effect” value amounted to 122.7%. Next, `O=C(NCCC1CN(C2CCCC2)CCO1)c1c[nH]c(=O)[nH]c1=O` (stereo unspecified): 104.1%; `CC(C)C(C)NC(=O)Nc1cccn(C)c1=O` (stereo unspecified): 14.72%; `COCCNC(=O)c1cc2c(s1)CCN2C(=O)c1ccccc1`: 3.263%. Next, `Cc1ccc(-c2noc(CCC3CCN(C)CC3)n2)nn1`: -9.501%; `CN(C)C(=O)CN1CCOCC2(C1)CN(c1ncc(F)cn1)CCO2.O=C(O)C(F)(F)F` (stereo unspecified): 98.39%. Next, `N#Cc1ccc(CNC(=O)NCCNC(=O)C2CCCC2)c(F)c1`: 4.725%; `Cc1ccc(NC(=O)C2CCc3ccccc3N2)cc1` (stereo unspecified): -1.128%. In the case of `CC1CN(Cc2ccccc2)CCCN1CCS(C)(=O)=O` (stereo unspecified), the “Percent Effect” value was -9.711%. Next, `Cn1c2ncccc2c(=O)n1CC(=O)NCCc1c(F)cccc1F`: 97.5%; `CS(=O)(=O)c1ccc(NC(=O)NCc2ccc(F)cc2)cn1`: 9.509%; `c1cnc2[nH]c(C3CCCC3)c(CN3CCOCC3)c2c1`: 96.59%.

On to `CC(Cn1cccn1)NC(=O)NCCc1ccc(Cl)s1` (stereo unspecified), for which the “Percent Effect” value is 2.539%.

Consider `c1nc2c(c(C3CCOC3)n1)CCN(Cc1ccoc1)CC2` (stereo unspecified), for which the “Percent Effect” value is 7.2%. Next, `Cc1ccc(OCC2CCCN(C(=O)CN3CCOCC3)C2)cc1` (stereo unspecified): -2.27%.

On to `N#Cc1ccnc(N2CCC(c3nccn3Cc3cscn3)CC2)c1`, for which the “Percent Effect” value is listed as 9.295%.

`c1ccc(-c2nc(CNC3CCc4ncnn4C3)co2)cc1` (stereo unspecified): the “Percent Effect” value was 3.463%. As for `COc1ccc(CN2CCOC[C@H](Oc3cccnc3)C2)cc1`, the “Percent Effect” value was -13%.

Take `Cn1c(CN2CCCC2)nnc1C1CCCN(C(=O)N2CCOCC2)C1` (stereo unspecified): the “Percent Effect” value is on record as -16.59%. Take `O=C(c1cccnc1)N1C[C@@H]2CC[C@H](C1)N(Cc1cc(F)ccc1F)C2`: the “Percent Effect” value amounted to -19.69%. Consider `CC(C)c1noc(-c2ccc(NCc3noc(C(C)C)n3)nc2)n1`, for which the “Percent Effect” value is -9.684%.

For the molecule `CC(C)N1CCC(CNCc2c[nH]nc2C(C)(C)C)C1` (stereo unspecified), the “Percent Effect” value is 9.105%. Consider `N#Cc1ccc(OCC(=O)N2CCCC(n3cccn3)C2)cc1` (stereo unspecified), for which the “Percent Effect” value is -1.98%.

For the molecule `O=C(NC[C@H]1OC[C@@H](NC2COC2)[C@@H]1O)Nc1ccccc1`, the “Percent Effect” value is on record as 4.366%. Next, `CCOc1ccc(C(=O)CCC(=O)NCc2csc(N)n2)cc1C`: 5.175%.

Regarding `NC(=O)CC1CCCN(c2cncc(SCc3ccccc3)n2)C1` (stereo unspecified), the “Percent Effect” value is listed as 107.6%. `Cc1ccccc1Oc1ncccc1CNS(=O)(=O)N(C)C`: the “Percent Effect” value is -17.53%. Next, `Cc1cc2cc(CNC3CCN(S(C)(=O)=O)CC3)oc2cc1C`: -4.149%. Next, `O=C(c1ccc2cc[nH]c2c1)N1CCC(Nc2cccnn2)CC1`: 107.6%; `CN(CCc1ccccn1)Cc1nccn1Cc1ccccc1`: 8.438%; `COCCn1cnc2ccc(NC(=O)c3ccccn3)cc2c1=O`: 106.6%.

Regarding `O=C(NC1CC1)C1CCc2nnc(-c3cccnc3)n21` (stereo unspecified), the “Percent Effect” value is 102.7%.

Consider `CCc1nnc(CNC2CCN(c3ncnc4c(C)csc34)CC2)s1`, for which the “Percent Effect” value is 6.605%. Next, `Cc1cnn(CC2CN(Cc3nc4ccccc4s3)CCO2)c1` (stereo unspecified): 112.2%; `CC(C)n1cc(C(=O)NCCN(C)C)c2n[nH]c(=O)c-2c1`: 115.3%; `Cc1nc(CNCC2CCCN2c2cccnn2)oc1C` (stereo unspecified): -10.17%. Next, `COc1ccc(N2CCC(N(C)C(C)C(=O)N(C)C)CC2)cc1` (stereo unspecified): 7.179%. Next, `CS(=O)(=O)N1CCc2[nH]cnc2C12CCN(C(=O)c1ccc[nH]1)CC2`: 5.069%; `Cc1ccc(C(=O)N2CCC3(CCN3Cc3ccc(F)cc3)C2)cn1.O=C(O)C(F)(F)F` (stereo unspecified): 111.6%; `CC(=O)NC1CCCN(C(=O)NCc2cccnc2N(C)C)C1` (stereo unspecified): 9.234%.

In the case of `O=C(c1ccoc1)N1CCC(O)(C(F)(F)F)CC1`, the “Percent Effect” value is recorded as 69.76%. Next, `O=C(COCc1ccccc1)N1CCCC(n2cncn2)C1` (stereo unspecified): 1.365%; `O=C(C1CC=CC1)N1CC[C@@H]2O[C@H](COCC3CCOCC3)CC[C@@H]21`: 2.259%; `COC1CN(C(=O)Nc2ccccc2)CCC(=O)N(C)c2ccccc21` (stereo unspecified): 93.19%. Next, `COCCO[C@H]1CCN(Cc2cccs2)[C@H]1Cc1cccnc1.O=C(O)C(F)(F)F.O=C(O)C(F)(F)F`: -0.3476%; `CC(C)C(C)NC(=O)CCN1C(=O)CCc2cc(F)ccc21` (stereo unspecified): -7.908%.

In the case of `CCOCCN1CCN(Cc2nnc(C3CC3)o2)CC1CC` (stereo unspecified), the “Percent Effect” value was 2.687%. Next, `NC(=O)C1CCN(CCc2ccc(NC(=O)C3CCC3)cc2)CC1`: -0.7709%. Next, `Cc1nc2c(c(=O)n1C)CN(C(=O)C1CCN(C(=O)C3CCC3)CC1)C2`: -3.258%. For `c1coc(CN2CC[C@@H]3O[C@@H](COCC4CCOCC4)CC[C@@H]32)c1`, the “Percent Effect” value is recorded as 95.89%.

For the molecule `Cc1nc(Cn2c3c(ccc2=O)CCN(CC2CC2)CC3)cs1.O=C(O)C(F)(F)F.O=C(O)C(F)(F)F`, the “Percent Effect” value stood at 7.996%.

On to `Cc1cnn(CC2CCCN2CC(=O)Nc2cc(C)no2)c1` (stereo unspecified), for which the “Percent Effect” value is 114.2%.

In the case of `Cn1cc(CCNC(=O)CCc2ccc3c(c2)OCO3)cn1`, the “Percent Effect” value is recorded as -1.168%. Consider `COc1cccc2c1OCC(CNC(=O)COCC(F)(F)C(F)F)C2` (stereo unspecified), for which the “Percent Effect” value is given as -0.4399%. Next, `COc1ccc(C(=O)N(C)Cc2nnc3ccccn23)cc1`: 104.5%. Next, `CN1CCN(C(=O)[C@H]2C[C@@H]3CN(c4ncc(F)cn4)C[C@@H]3N2C)CC1.O=C(O)C(F)(F)F.O=C(O)C(F)(F)F.O=C(O)C(F)(F)F`: 6.01%; `COCCC(=O)N1CC2(CCN(Cc3ccccc3Cl)CC2)C1.O=C(O)C(F)(F)F`: 7.796%.
